# Measurements published in PubChem BioAssay AID493170 (National Center for Advancing Translational Sciences (NCATS), 2011).
# Results filed as inconclusive are left out. Entries that show only a call come without a potency. Active and inactive are the calls of the source. The call rests on the fitted dose curve; in most records, active means well fitted inhibition curve with a large enough effect; inconclusive means small, poorly fitted or top-dose-only effect, or effect the other way; inactive means flat fitted curve, though single readings scatter.
# Target: Ubiquitin carboxyl-terminal hydrolase 2 (Homo sapiens) (UniProt O75604)
# Test: Ub-rhodamine 110 based assay for inhibitors Ubiquitin-specific Protease USP2a; further: nearly all actives have a fitted effect of over 50% in size
# Settings: USP2a Ub-rhodamine110 cleavage, fluorescence; series mostly up to 38.3 µM
# Procedure, shortened: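 5 nM USP2a preincubated with compounds for 30 min at RT in 20 mM Tris-HCl pH 8.0, 2 mM CaCl2, 2 mM beta-mercaptoethanol, 0.05% CHAPS. Cleavage of 150 nM Ub-rhodamine 110 read kinetically (Ex 485/Em 531) for 7 min.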
# Potency means the concentration at half of the fitted maximal effect.
# Chain of Ubiquitin carboxyl-terminal hydrolase 2 (Homo sapiens) (O75604 whole entry, looked up): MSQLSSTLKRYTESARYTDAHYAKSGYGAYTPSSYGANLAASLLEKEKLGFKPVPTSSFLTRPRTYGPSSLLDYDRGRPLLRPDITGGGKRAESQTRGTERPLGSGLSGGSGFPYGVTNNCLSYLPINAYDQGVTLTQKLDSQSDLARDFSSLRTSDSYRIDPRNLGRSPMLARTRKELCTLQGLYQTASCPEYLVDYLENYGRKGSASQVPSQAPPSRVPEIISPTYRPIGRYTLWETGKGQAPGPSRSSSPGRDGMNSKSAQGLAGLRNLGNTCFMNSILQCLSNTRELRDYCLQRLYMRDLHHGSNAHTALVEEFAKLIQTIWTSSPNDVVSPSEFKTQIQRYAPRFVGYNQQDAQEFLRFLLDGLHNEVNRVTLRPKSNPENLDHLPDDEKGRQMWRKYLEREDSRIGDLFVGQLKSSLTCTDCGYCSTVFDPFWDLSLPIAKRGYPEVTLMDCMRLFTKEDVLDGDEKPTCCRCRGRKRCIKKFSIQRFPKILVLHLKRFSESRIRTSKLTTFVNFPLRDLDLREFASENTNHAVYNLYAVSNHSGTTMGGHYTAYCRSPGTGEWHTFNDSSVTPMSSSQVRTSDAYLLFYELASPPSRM
row,Structure (SMILES),Potency
1,Cc1cccc(N2CCN(C(=O)CCc3nc4ccccc4[nH]3)CC2C)c1 (centres undefined),inactive
2,CC12CN3CC(C)(CN(C1)C3c1ccc(Cl)cc1Cl)C2O (centres undefined),inactive
3,CCOc1ccc(Cn2nnc(C(=O)NCc3ccccc3)c2N)cc1,inactive
4,C=CCNCCOCCOc1ccccc1-c1ccccc1,inactive
5,COc1ccc(-c2noc(CSc3nnc(Cc4ccccc4)n3-c3ccc(Cl)cc3)n2)cc1,inactive
6,Cc1ccc(N=C2NC(=O)/C(=C/C=C/c3ccco3)S2)cc1,7.08 µM (active)
7,O=C(CCN1C(=O)/C(=C\c2ccco2)SC1=S)Nc1ccc(C(=O)O)c(O)c1,7.94 µM (active)
8,O=C(CCNc1cccc(Cl)c1)c1ccco1,inactive
9,CC1CC(C)CN(C(=O)CSc2nnc(-c3ccc(Cl)cc3)o2)C1 (centres undefined),inactive
10,CCOC(=O)C1CCCN(C(=O)c2cc(-c3ccco3)nc3ccccc23)C1 (centres undefined),4.47 µM (active)
11,COc1ccc(-n2c(O)c(/C=N/n3cnnc3)c3ccccc3c2=O)cc1,inactive
12,COc1ccc(CC(=O)c2ccccc2C(=O)O)cc1,inactive
13,O=C(Cc1cccs1)Nc1ccc(S(=O)(=O)N2CCCCC2)cc1,7.94 µM (active)
14,COC(=O)c1ccc(NC(=O)CSC2=Nc3ccccc3C3CC=NN23)cc1 (centres undefined),inactive
15,O=C(Cc1ccc(S(=O)(=O)N2CCOCC2)s1)Nc1nc2c(s1)CCCC2,6.31 µM (active)
16,COC(=O)C1CCN(C(=O)c2cc(-c3ccco3)nc3ccccc23)CC1,3.55 µM (active)
17,COc1ccc(NC(=O)CSc2nc3sc(C)cc3c(=O)n2C)c(OC)c1,inactive
18,COc1ccc(-c2nnn(CC(=O)N3CCOCC3)n2)cc1,inactive
19,CC1CCN(c2ccc3c(c2)S(=O)(=O)c2cccc(C(=O)NC4CC4)c2C3=O)CC1,inactive
20,O=C(Nc1nnc(SCC(=O)N2CCCC2)s1)C1CC(=O)N(c2ccc(F)cc2)C1 (centres undefined),11.2 µM (active)

row,Structure (SMILES),Potency
1,N#Cc1c(-c2cccs2)nc(SCc2ccc(Cl)cc2)[nH]c1=O,10 µM (active)
2,CCOC(=O)c1c(C)n(-c2ccc(C)cc2)c2ccc(OCC(O)CN3CCN(C)CC3)cc12 (centres undefined),inactive
3,COc1ccc(-n2c(=S)[nH]c3cc(C(=O)Nc4cc(OC)c(OC)c(OC)c4)ccc3c2=O)c(OC)c1,inactive
4,Cc1ccc2[nH]c(=O)c(COC(=O)c3ccccn3)cc2c1,inactive
5,Cc1cccc(N=C2NC(=O)/C(=C/C=C/c3ccco3)S2)c1,10 µM (active)
6,O=C(Nc1ccc(N2CCCC2)cc1)c1ccc(Br)cc1,8.91 µM (active)
7,CCOC(=O)C(=O)Nc1nc(-c2ccc3c(c2)CCN3C(=O)C2CC2)c(C)s1,inactive
8,CC1(C)Cc2c(C#N)c(N3CCN(C(=O)c4ccco4)CC3)nc(-c3ccco3)c2CS1,8.91 µM (active)
9,c1ccc(CN2CCN(CCOCCOc3cccc4ccccc34)CC2)cc1,inactive
10,O=C(CC(C(=O)O)C1CCCO1)NCCc1ccc2c(c1)OCO2 (centres undefined),inactive
11,COc1ccccc1NC(=O)N1CCN(c2ccccn2)CC1,inactive
12,CCOc1cc(/C=C2\C(=O)N(c3nc(-c4ccc(Br)cc4)cs3)N=C2c2ccccc2)ccc1O,3.16 µM (active)
13,Cc1c2c(=O)n(-c3nc4ccccc4s3)nc-2cc(O)n1Cc1ccccc1,6.31 µM (active)
14,Cc1cc(SCC(=O)Nc2ccccc2)nc(C)n1,inactive
15,Cc1cc(SCC(=O)NC2CCCCC2)nc2ccccc12,inactive
16,Cc1ccc(C2=[N+]([O-])C(C)N(O)C2(C)C)o1 (centres undefined),inactive
17,COC(=O)[C@@]12CCCCN1[C@H](c1ccc(-c3ccc(Cl)c(Cl)c3)cc1)[C@H]1C(=O)N(C)C(=O)[C@H]12,inactive
18,Cc1cnc(N)c2c(=O)oc3ccccc3c12,inactive
19,O=C(CCS(=O)(=O)c1ccc(Br)s1)NC1CCCC1,inactive
